Experimental data: the supplement of paper PMC3334620
In all, about 33,000 sequences were measured (“E-score (-0.5 to 0.5)”: median about -0.016, highest 2% from about 0.3 on). This excerpt belongs to a sample that is enriched for the highest values.

molecular target: T1, Yer184c (UniProt P39961); assay: PBM E-score (8-mer binding enrichment) (E-score (-0.5 to 0.5)); higher = stronger / more preferred TF binding; details: protein concentration: 100 nM; construct: GST-full length
T1 sequence: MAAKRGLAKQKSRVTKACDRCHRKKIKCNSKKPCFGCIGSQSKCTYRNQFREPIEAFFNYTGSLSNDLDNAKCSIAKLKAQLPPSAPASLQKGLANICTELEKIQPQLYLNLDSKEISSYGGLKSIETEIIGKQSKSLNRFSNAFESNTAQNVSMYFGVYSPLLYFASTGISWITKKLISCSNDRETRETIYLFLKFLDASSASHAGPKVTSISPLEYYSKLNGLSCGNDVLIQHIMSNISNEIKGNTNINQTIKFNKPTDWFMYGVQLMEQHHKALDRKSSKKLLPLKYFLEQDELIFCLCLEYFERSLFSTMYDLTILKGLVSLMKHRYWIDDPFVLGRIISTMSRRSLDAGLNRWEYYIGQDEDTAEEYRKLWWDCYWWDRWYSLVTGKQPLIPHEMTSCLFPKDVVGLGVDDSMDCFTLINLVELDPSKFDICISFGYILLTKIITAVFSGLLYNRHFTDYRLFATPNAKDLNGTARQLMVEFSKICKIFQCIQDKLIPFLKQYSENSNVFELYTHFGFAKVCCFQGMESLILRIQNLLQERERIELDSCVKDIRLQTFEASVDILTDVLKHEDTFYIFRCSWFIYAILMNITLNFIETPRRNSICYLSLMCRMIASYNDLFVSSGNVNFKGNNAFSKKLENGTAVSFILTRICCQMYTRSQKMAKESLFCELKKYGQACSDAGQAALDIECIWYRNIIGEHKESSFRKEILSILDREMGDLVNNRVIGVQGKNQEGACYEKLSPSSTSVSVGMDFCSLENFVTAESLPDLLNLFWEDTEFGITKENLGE
Procedure: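 Universal 'all 10-mer' protein binding microarrays (Agilent AMADID 015681) probed with GST-tagged S. cerevisiae TFs (full-length or DBD) made by in vitro transcription/translation (PURExpress), about 100-200 nM. Bound TF was detected with fluorescent anti-GST. Each ungapped 8-mer (which stands for itself and its reverse complement) is scored by the PBM enrichment score (E-score), a modified Wilcoxon-Mann-Whitney statistic from -0.5 to +0.5, computed with the Universal PBM Analysis Suite. Scale: above 0.35 generally sequence-specific binding.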

| Sequence | PBM E-score |
| --- | --- |
| AATCCGAT | 0.275 |
| AATGCCGG | 0.35 |
| AAATGCTC | -0.0216 |
| ATCCGTAA | 0.149 |
| GTTAGACA | 0.222 |
| GGTGCCGA | 0.266 |
| AAACGCCG | 0.334 |
| CTAAATTA | 0.202 |
| AGTTCCGG | 0.374 |
| CAGCCATG | -0.329 |
| CTTCGGTA | 0.235 |
| GTAGTGGA | 0.177 |
| GCCCGTGA | -0.132 |
| ATGTTCCG | 0.347 |
| ACGGCAAA | 0.211 |
| AGACCAAC | -0.108 |
| CGCAACGA | 0.0385 |
| CCGGATCC | 0.372 |
| CATGCCCG | 0.0955 |
| CTAACGGA | 0.284 |
| CAGTATAC | -0.0142 |
| ACCTAGTC | -0.244 |

| Sequence | PBM E-score |
| --- | --- |
| CAGCTCCG | 0.222 |
| ACGTTAGT | -0.0893 |
| AGGGAAAT | -0.166 |
| GCTGCGAA | 0.0893 |
| TCGGAAAA | 0.382 |
| ATTTCTTA | 0.216 |
| CCGGAAGA | 0.344 |
| CTCCGGGC | 0.0789 |
| AACAGAAC | 0.163 |
| GCCCGGGA | 0.282 |
| AACTAGTG | -0.0163 |
| TAGTATGA | 0.129 |
| CTGAAATC | 0.0356 |
| AACGCCGC | 0.116 |
| ACGCTTCC | 0.0165 |
| ACGGCCGG | 0.372 |
| CCCGGCGC | 0.216 |
| AAGTTTGG | 0.113 |
| ACACTCCA | -0.127 |
| GTTCCGGA | 0.438 |
| CTGGAACA | 0.122 |
| AAGCTAAT | 0.162 |

| Sequence | PBM E-score |
| --- | --- |
| TACTATGA | 0.142 |
| ATTTCGGC | 0.373 |
| AATGTTAT | 0.184 |
| CGTCCCCC | -0.275 |
| CGGCCCCA | -0.282 |
| GTTTGCCA | -0.0315 |
| CGAACTTC | 0.13 |
| CCCATTCC | -0.258 |
| GCGGCGGA | 0.193 |
| GACGGCGA | -0.034 |
| GGACTGCC | -0.102 |
| ACGCCGCG | 0.0694 |
| TCGAAGAA | -0.0488 |
| CTAAAGGC | -0.0965 |
| TGGCCGAA | 0.295 |
| ACAACCTA | -0.00165 |
| AGTAACGG | 0.101 |
| GACGGATC | 0.115 |
| GCCCGAAA | 0.171 |
| AAAGAGCG | 0.00323 |
| GAACGGAA | 0.267 |
| CGGAACCG | 0.364 |

| Sequence | PBM E-score |
| --- | --- |
| CCTCCGAA | 0.0955 |
| ATTTGCCC | 0.0315 |
| ATCCGGAT | 0.442 |
| AGAGACAT | -0.0279 |
| ATCCGCGA | 0.105 |
| AGTCCGAG | 0.268 |
| ACAGGCCC | -0.349 |
| GACCGGAA | 0.232 |
| AGCGCCAA | -0.231 |
| AAGCGTGT | -0.217 |
| ATTCGGGC | 0.141 |
| AATTCGGA | 0.343 |
| ATTGAGCG | -0.0456 |
| GCGGAACC | 0.268 |
| GATCCGCA | 0.0531 |
| CACGGAGC | 0.14 |
| ACCCGGCA | 0.187 |
| AATCCGGT | 0.36 |
| AATGTTGT | -2e-05 |
| GAGTGGCC | -0.0531 |
| ATTCCGGA | 0.436 |
| AAGGAAAC | 0.0646 |
